This is a sample that favours compounds with a hit; in the whole collection about 5.7% have one here.
ssDAF-12 act = S. stercoralis DAF-12 nuclear receptor activators, primary screen, cell-based, luminescence, HEK293, GRIP1 co-expression, lit1-tk-luc; HEK293 ssDAF-12/GRIP1 lit1-tk-luc reporter; % of 3 µM dafachronic acid response; actives 1% (n = 370,000); Nuclear hormone receptor DAF-12 (Strongyloides stercoralis); activation, % at 6.8 µM;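 active = activation above the mean over all tested compounds plus 3 SD, cut at about 0.9% in these data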
DAX1 inh-1 = DAX1 (NR0B1) inhibitors, primary screen, cell-based, HEK293, Gal4-DAX1, luciferase luminescence. Nuclear receptor subfamily 0 group B member 1 (Homo sapiens), P51843. HEK293 Gal4-DAX1 luciferase reporter. inhibition, % at 6.75 µM. actives 0.99% (n = 340,000). AID 504766, 2011;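 active = inhibition above the mean over all tested compounds plus 3 SD, cut at about 4.2% in these data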;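 note: inhibition shows as a rise in luminescence from relieved DAX1 repression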
hcDAF12 agonist = H. contortus DAF-12 nuclear receptor activators, primary screen, cell-based, luminescence, HEK293, lit1-tk-luc reporter; HEK293 hcDAF-12 lit1-tk-luc reporter; 0% DMSO, 100% Δ7-dafachronic acid; activation, % at 6.8 µM; actives 1.4% (n = 370,000);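 active = activation above the mean of all tested compounds plus 3 SD, cut at about 5.5% in these data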
hgDAF-12 ag = H. glycines DAF-12 receptor agonists, primary screen, cell-based, luminescence, HEK293, GAL4 fusion, UAS-luciferase; actives 1.8% (n = 370,000); HEK293 GAL4-hgDAF12 UAS-luciferase reporter, agonist luminescence; normalized to butyrate control; activation, % at 6.8 µM; Nuclear hormone receptor DAF-12 (Heterodera glycines), GAL4 fusion;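 active = activation above a cutoff set at the mean of all screened compounds plus 3 SD, cut at about 10% in these data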
DAX1 inh-2 = DAX1 (NR0B1) inhibitors on StAR promoter, primary screen, cell-based, luminescence, SF-1 (NR5A1), full-length DAX-1; HEK293T StAR-luciferase reporter, SF-1/DAX-1 repression relief; inhibition, % at 6.8 µM; actives 1.1% (n = 370,000); AID 652010, 2013;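 active = inhibition above the mean over all tested compounds plus 3 SD, cut at about 3.6% in these data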;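 note: higher inhibition means more luminescence from relief of DAX-1 repression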
AHR act = AHR activators, primary screen, cell-based, luminescence, luciferase reporter, human. Aryl hydrocarbon receptor (Homo sapiens), P35869. AHR-responsive luciferase reporter cells. activation, % at 5 µM. actives 2.5% (n = 320,000). AID 2796, 2010; in the data active = activation above about 47%
Target sequence (P35869 whole entry, looked up): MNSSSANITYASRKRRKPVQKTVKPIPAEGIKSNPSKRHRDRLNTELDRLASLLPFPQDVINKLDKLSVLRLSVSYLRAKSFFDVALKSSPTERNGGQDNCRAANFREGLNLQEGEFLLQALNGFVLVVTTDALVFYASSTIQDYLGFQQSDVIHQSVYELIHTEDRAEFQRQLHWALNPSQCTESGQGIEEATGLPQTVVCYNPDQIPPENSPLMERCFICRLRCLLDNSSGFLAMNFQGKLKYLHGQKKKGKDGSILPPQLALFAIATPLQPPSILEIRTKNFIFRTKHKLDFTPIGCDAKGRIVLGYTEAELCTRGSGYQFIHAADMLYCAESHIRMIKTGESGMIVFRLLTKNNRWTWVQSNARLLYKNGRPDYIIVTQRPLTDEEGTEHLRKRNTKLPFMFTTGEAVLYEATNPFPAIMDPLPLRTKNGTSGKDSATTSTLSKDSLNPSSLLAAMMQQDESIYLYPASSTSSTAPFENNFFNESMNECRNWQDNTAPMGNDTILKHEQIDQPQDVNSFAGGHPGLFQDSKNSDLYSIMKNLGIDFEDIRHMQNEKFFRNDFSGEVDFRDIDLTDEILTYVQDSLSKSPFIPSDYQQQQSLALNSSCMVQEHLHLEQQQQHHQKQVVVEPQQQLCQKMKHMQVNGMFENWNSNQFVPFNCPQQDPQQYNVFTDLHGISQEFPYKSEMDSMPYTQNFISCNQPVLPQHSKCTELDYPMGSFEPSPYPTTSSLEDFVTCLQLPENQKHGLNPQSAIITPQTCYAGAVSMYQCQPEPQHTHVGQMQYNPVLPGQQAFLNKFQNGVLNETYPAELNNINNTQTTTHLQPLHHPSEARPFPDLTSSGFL
Hits are given with their value.

Screening CC(C)c1ccc(/C=N/NC(=O)c2c(Cl)cnn2C)cc1 returned ssDAF-12 act inactive, DAX1 inh-1 inactive, hcDAF12 agonist inactive, hgDAF-12 ag 13, DAX1 inh-2 inactive and AHR act inactive.
For Cc1ccc(NCC(=O)N/N=C/c2ccc(OC(=O)c3ccco3)cc2)cc1 the results were ssDAF-12 act inactive, DAX1 inh-1 inactive, hcDAF12 agonist inactive, hgDAF-12 ag inactive, DAX1 inh-2 inactive and AHR act 58.8.
`CCCCc1nc2cc(C(=O)N3CCCC(OCCC)C3)ccc2o1` (stereo not drawn) gave ssDAF-12 act inactive, DAX1 inh-1 inactive, hcDAF12 agonist inactive, hgDAF-12 ag inactive, DAX1 inh-2 inactive and AHR act inactive.
Screening Cc1cc(C)c(C(N)=O)c(SCC(=O)c2cc(C)c(C)cc2C)n1 returned ssDAF-12 act inactive, DAX1 inh-1 inactive, hcDAF12 agonist inactive, hgDAF-12 ag inactive, DAX1 inh-2 inactive and AHR act inactive.
For O=C(CSc1nc2ccccc2s1)NNC(=S)Nc1ccc(Cl)cc1 the results were ssDAF-12 act inactive, DAX1 inh-1 inactive, hcDAF12 agonist inactive, hgDAF-12 ag inactive, DAX1 inh-2 inactive and AHR act 70.6.
COc1cc2c(c(OC)c1OC)CCc1cnoc1-2 was read as ssDAF-12 act inactive, DAX1 inh-1 inactive, hcDAF12 agonist inactive, hgDAF-12 ag inactive, DAX1 inh-2 inactive and AHR act inactive.
For Cc1ccc(S(=O)(=O)N(C)CC(=O)NNC(=O)CCNS(=O)(=O)c2cccc(C)c2)cc1 the results were ssDAF-12 act inactive, DAX1 inh-1 inactive, hcDAF12 agonist inactive, hgDAF-12 ag inactive, DAX1 inh-2 inactive and AHR act inactive.
For Nc1nc(-c2ccccc2)[nH]c(=O)c1N=O the results were ssDAF-12 act inactive, DAX1 inh-1 4.2, hcDAF12 agonist inactive, hgDAF-12 ag inactive, DAX1 inh-2 inactive and AHR act inactive.
For Cc1cccc(/C=C/c2onc(C)c2S(=O)(=O)N2CCC(C(=O)NC(C)C)CC2)c1 the results were ssDAF-12 act inactive, DAX1 inh-1 inactive, hcDAF12 agonist inactive, hgDAF-12 ag inactive, DAX1 inh-2 inactive and AHR act inactive.
Screening CC(NC(=O)Cc1ccccc1F)c1ccc(F)cc1 (stereo not drawn) returned ssDAF-12 act inactive, DAX1 inh-1 4.8, hcDAF12 agonist inactive, hgDAF-12 ag inactive, DAX1 inh-2 inactive and AHR act inactive.
Screening COc1ccccc1C(=O)Nc1cc(Cl)ccc1-n1cncn1 returned ssDAF-12 act inactive, DAX1 inh-1 inactive, hcDAF12 agonist inactive, hgDAF-12 ag inactive, DAX1 inh-2 inactive and AHR act 49.
COC(=O)C1=CN(c2ccc(OC)cc2)C(N)=C(C#N)C1c1ccccc1F (stereo not drawn) was read as ssDAF-12 act inactive, hcDAF12 agonist inactive, hgDAF-12 ag inactive and DAX1 inh-2 3.8.
CC(=O)n1cc(/C=N/NC(=O)c2ccccc2O)c2ccccc21 was read as ssDAF-12 act inactive, DAX1 inh-1 5.0, hcDAF12 agonist inactive, hgDAF-12 ag inactive, DAX1 inh-2 inactive and AHR act inactive.
Screening Nc1[nH]c(C(=O)c2ccccc2)c(-c2ccc(Cl)cc2Cl)c1C(=O)NCCc1c[nH]c2ccccc12 returned ssDAF-12 act inactive, hcDAF12 agonist inactive, hgDAF-12 ag inactive and DAX1 inh-2 inactive.
Screening COC(=O)NNC(=O)c1ccccc1OC returned ssDAF-12 act inactive, DAX1 inh-1 inactive, hcDAF12 agonist 6.2, hgDAF-12 ag inactive, DAX1 inh-2 inactive and AHR act inactive.
Screening Cc1csc(NC(=O)c2cc3c(s2)-c2ccccc2OC3)n1 returned ssDAF-12 act inactive, DAX1 inh-1 inactive, hcDAF12 agonist inactive, hgDAF-12 ag inactive, DAX1 inh-2 inactive and AHR act 68.
`Cc1ccccc1S(=O)(=O)NC(=O)C1(C)CCN1C(=O)C1CCCCC1` (stereo not drawn) gave ssDAF-12 act inactive, hcDAF12 agonist inactive, hgDAF-12 ag inactive and DAX1 inh-2 inactive.
`Cc1ccc(NC(=S)NC(=O)c2ccccc2)cc1NC(=S)NC(=O)c1ccccc1` gave ssDAF-12 act inactive, DAX1 inh-1 inactive, hcDAF12 agonist 6.2, hgDAF-12 ag inactive and DAX1 inh-2 inactive.
`Cc1ccccc1NC(=O)c1ccc(-n2cncn2)nc1` gave ssDAF-12 act inactive, DAX1 inh-1 inactive, hcDAF12 agonist inactive, hgDAF-12 ag inactive, DAX1 inh-2 inactive and AHR act 121.
For O=C(O)c1ccc(C=NNC(=O)c2cccc3ccccc23)cc1 the results were ssDAF-12 act inactive, DAX1 inh-1 inactive, hcDAF12 agonist inactive, hgDAF-12 ag inactive and DAX1 inh-2 inactive.
CCC(=O)Nc1ccc(Cl)c(NC(=O)c2ccccc2OC)c1 was read as ssDAF-12 act inactive, DAX1 inh-1 inactive, hcDAF12 agonist inactive, hgDAF-12 ag inactive, DAX1 inh-2 inactive and AHR act 51.
For COc1ccc(CNS(=O)(=O)c2ccccc2Br)cc1 the results were AHR act inactive.
For C[C@H]1CN([C@@H](C)CO)C(=O)CCCn2cc(nn2)CO[C@@H]1CN(C)S(=O)(=O)c1ccc(C#N)cc1 the results were ssDAF-12 act inactive, DAX1 inh-1 inactive, hcDAF12 agonist inactive, hgDAF-12 ag inactive and DAX1 inh-2 inactive.
For COc1ccc(CCNC(=O)c2nnn(CC(=O)Nc3ccc(C)cc3C)c2N)cc1OC the results were ssDAF-12 act inactive, DAX1 inh-1 inactive, hcDAF12 agonist inactive, hgDAF-12 ag inactive, DAX1 inh-2 inactive and AHR act inactive.
COc1ccc(OC)c(N(CC(=O)Nc2ccc(NC(C)=O)cc2)S(C)(=O)=O)c1 was read as ssDAF-12 act inactive, DAX1 inh-1 inactive, hcDAF12 agonist inactive, hgDAF-12 ag inactive, DAX1 inh-2 inactive and AHR act inactive.
`Cn1nc(C(C)(C)C)c([N+](=O)[O-])c1C(=O)N1CCCCCC1` gave ssDAF-12 act inactive, DAX1 inh-1 inactive, hcDAF12 agonist inactive, hgDAF-12 ag inactive, DAX1 inh-2 inactive and AHR act inactive.
COc1ccc(/C=N/NC(=S)Nc2cc(C(F)(F)F)ccc2Cl)cc1 was read as ssDAF-12 act inactive, hcDAF12 agonist inactive, hgDAF-12 ag inactive, DAX1 inh-2 inactive and AHR act 54.
`COc1ccc(-c2ccn(-c3cccc(F)n3)n2)cc1` gave ssDAF-12 act inactive, DAX1 inh-1 inactive, hcDAF12 agonist inactive, hgDAF-12 ag inactive and DAX1 inh-2 inactive.
COc1ccc(OCCCC(=O)NNC(=O)c2ccncc2)cc1 was read as ssDAF-12 act inactive, DAX1 inh-1 inactive, hcDAF12 agonist inactive, hgDAF-12 ag inactive, DAX1 inh-2 inactive and AHR act inactive.

Bioassay records: PubChem BioAssay, The Scripps Research Institute Molecular Screening Center
